Our source for the outcome values is PubChem BioAssay AID1053119 (Broad Institute, 2014).

A short description of this experiment: viability loss in A549 lung cancer cells – cell-based, cherry-picks, 26 µM top dose, cytotoxicity control, dose response (AID 1053119).

Measured potencies and affinities stand elsewhere. Results filed as inconclusive are left out. The source made the active and inactive calls.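 How the source made its calls: active means signal loss from cell killing with fitted potency at or below twice the top valid dose; inconclusive means flat drop of 30 to 70%, or unreliable curve fit; inactive means opposite direction, flat within 30%, or weaker potency.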

For the compound `COCC(=O)Nc1ccc2c(c1)C(=O)N(C)[C@@H]1CC[C@@H](CC(=O)NCc3ccccc3Cl)O[C@H]1CO2`, the compound was called inactive.

In the case of `O=C(OCC(O)C(O)COC(=O)c1ccccc1)c1ccccc1` (configuration not stated), the compound was classed as inactive. For `N#Cc1ccc(-c2ccc3c(c2)[C@@H]2[C@@H](CCN2S(=O)(=O)c2cccc(F)c2)[C@@H](CO)N3)cc1`, the outcome was inactive.

For `c1ccc2[nH]c(SCc3cn4cccnc4n3)nc2c1`, the result was inactive. With `C=CCC[C@H](Cc1ccc(F)cc1)C(=O)OC[C@H](Cc1c[nH]c2ccccc12)NC(=O)[C@@H](CC=C)CC(=O)N[C@@H](CO)Cc1ccccc1` the entry was “inactive”; with `O=C(c1cccnc1)N1C[C@H]2[C@@H](c3ccccc31)[C@H](CO)N2CC1CCCC1`, “inactive”. Consider `CSc1ccccc1C(=O)C1CCCN(C(=O)CCc2cccnc2)C1` (configuration not stated), for which the compound was classed as inactive. Turning to `CN(C)C(=O)c1ccc(-c2ccc3c(c2)[C@@H]2[C@@H](CCN2C(=O)c2ccc(F)cc2)[C@H](CO)N3C)cc1`, the compound was called inactive. On to `COc1cccc(CN2CCN(C(=O)c3ccc(-c4ccccc4)cc3)CC2)c1OC`, for which the result was inactive. As for `COc1ccccc1N(CC(=O)N(CC(C)C)CC(C)C)S(=O)(=O)c1cccs1`, the call was inactive. In the case of `O=C(Nc1cc(Sc2nc3ccccc3s2)cc([N+](=O)[O-])c1)c1ccccc1F`, the call was inactive. Take `O=C(Nc1ccccc1F)N1C[C@@H]2[C@H](c3ccccc31)[C@H](CO)N2C(=O)C1CC1`: the compound was classed as inactive. For `COc1cccc(-c2ccc3c(c2)[C@@H]2[C@@H](CCN2S(=O)(=O)c2cccc(OC)c2)[C@@H](CO)N3)c1`, the compound was classed as inactive. In the case of `C[C@H](O)C#Cc1ccc2c(c1)O[C@@H](CN(C)C)[C@H](C)CN([C@H](C)CO)S2(=O)=O` it was “inactive”; in that of `COc1ccc(CN(C2CCCC2)S(=O)(=O)c2ccc(-n3cnnn3)cc2)cc1OC`, “inactive”. In the case of `C[C@H](CO)N1C[C@H](C)[C@@H](CN(C)Cc2ccc(-c3ccccc3)cc2)Oc2ccc(NC(=O)CCCN(C)C)cc2C1=O` it was “inactive”; in that of `S=C(NCC1CCCO1)Nc1ccc(Cl)cc1Cl` (configuration not stated), “inactive”; in that of `CC(C)NC(=O)N(C)C[C@H]1Oc2ccc(NC(=O)CCN3CCOCC3)cc2C(=O)N([C@H](C)CO)C[C@@H]1C`, “inactive”. In the case of `COCC(C)n1c(SCc2nc(N)nc(Nc3ccccc3C)n2)nc2ccccc2c1=O` (configuration not stated) it was “inactive”; in that of `C[C@@H]1CN([C@H](C)CO)C(=O)c2cccc(NC(=O)Nc3ccc(C(F)(F)F)cc3)c2O[C@H]1CN(C)C(=O)Nc1cccc2ccccc12`, “inactive”. As for `Cc1ccc([N+](=O)[O-])cc1NC(=O)CN(C(=O)c1ccccc1Cl)C1CCCCC1`, the outcome was inactive. In the case of `C[C@H](O)C#Cc1ccc2c(c1)O[C@H](CN(C)C)[C@@H](C)CN([C@H](C)CO)S2(=O)=O` it was “inactive”; in that of `CC(=O)Nc1cccc(-c2ccnc3c2CC(C)(C(=O)Nc2cccc(C(F)(F)F)c2)O3)c1` (configuration not stated), “inactive”. With `COC(=O)c1cn(CC(=O)NCc2ccco2)c2ccccc12` the entry was “inactive”. Turning to `CO[C@H]1CN(C)C(=O)c2cc(NC(=O)Nc3cc(Cl)cc(Cl)c3)ccc2OC[C@H](C)NC[C@@H]1C`, the outcome was inactive. Regarding `C[C@H](CO)N1C[C@H](C)[C@@H](CN(C)Cc2ccc(-c3ccccc3)cc2)Oc2ccc(NC(=O)C3CCCCC3)cc2C1=O`, the compound was classed as inactive.

For `COc1ncccc1C(=O)NC1CCCc2c1cnn2-c1ccc(C)c(C)c1` (configuration not stated), the compound was classed as inactive.

Consider `C[C@H]1CN([C@@H](C)CO)C(=O)c2cc(-c3ccccc3)cnc2O[C@H]1CN(C)C(=O)c1cccc(F)c1`, for which the compound was called inactive. With `CN1c2ccc(-c3ccccc3)cc2[C@H]2[C@H](CCN2C(=O)CN2CCOCC2)[C@@H]1CO` the entry was “inactive”; with `Cc1c(NC(=O)c2ccc3nsnc3c2)cccc1[N+](=O)[O-]`, “inactive”; with `O=C(Nc1ccccc1F)N1C[C@@H]2[C@H](c3ccccc31)[C@H](CO)N2C(=O)C1CCOCC1`, “inactive”. Regarding `O=S(=O)(c1ccccc1F)N1CC[C@@H]2[C@@H](CO)Nc3ccc(-c4cccc(F)c4)cc3[C@@H]21`, the result was inactive.

Consider `C[C@H](O)C#Cc1ccc2c(c1)O[C@H](CN(C)C)[C@@H](C)CN([C@@H](C)CO)S2(=O)=O`, for which the call was inactive. On to `O=C(c1cccnc1)N1C[C@H]2[C@@H](c3ccccc31)[C@@H](CO)N2CC1CCCC1`, for which the outcome was inactive. In the case of `C[C@H](CO)N1C[C@H](C)[C@H](CN(C)C(=O)c2cccc(F)c2)Oc2ncc(-c3ccccc3)cc2C1=O` it was “inactive”. Turning to `CO[C@H]1CN(C)C(=O)c2cc(NC(=O)Nc3ccc(Cl)c(Cl)c3)ccc2OC[C@H](C)NC[C@H]1C`, the result was inactive. On to `CO[C@@H]1CN(C)C(=O)c2cc(NC(=O)Nc3ccc(Cl)c(Cl)c3)ccc2OC[C@H](C)NC[C@H]1C`, for which the result was inactive.
